Laboratory results reported in PubChem BioAssay (NCATS).
Records with an inconclusive call do not appear. Activity calls are given as the source filed them. The call rests on the fitted dose curve; in most records, active means well fitted curve in the direction sought with a large enough effect; inconclusive means small, poorly fitted or top-dose-only effect, or another doubt; inactive means no such curve, though single readings can be large; an effect the other way counts as inactive or inconclusive.

Experiments:
[1] = test system: CRL-7250; experiment: Cytotoxic Profiling of Annotated Libraries Using Quantitative High-Throughput Screening (AID 1296008); details: Five cell lines viability, CellTiter-Glo ATP luminescence, 48-72 h; max response: stronger effect = lower value; further: nearly all actives have a fitted effect of over 60% in size; on max response: on the % scale 0 is the no-effect control and ±100 the full control effect
Method in brief: (§1)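 Cytotoxicity was measured as CellTiter-Glo ATP luminescence, read after 10 min at room temperature. Compound treatment of the cells lasted 48 or 72 hr at 37 degrees Celsius in a qHTS format.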

[2] = test system: HEK293; experiment: as above; details: Five cell lines viability, CellTiter-Glo ATP luminescence, 48-72 h; max response: stronger effect = lower value
Method in brief: as §1

[3] = test system: HaCat; experiment: as above; details: Five cell lines viability, CellTiter-Glo ATP luminescence, 48-72 h; max response: stronger effect = lower value
Method in brief: as §1

[4] = test system: KB-3-1; experiment: as above; details: Five cell lines viability, CellTiter-Glo ATP luminescence, 48-72 h; max response: stronger effect = lower value
Method in brief: as §1

[5] = test system: NIH3T3; experiment: as above; details: Five cell lines viability, CellTiter-Glo ATP luminescence, 48-72 h; max response: stronger effect = lower value
Method in brief: as §1

[6] = test system: NIH3T3; experiment: qHTS assay to identify novel small-molecules to repurpose for Merkel cell carcinoma treatment (AID 1296009); details: MCC and control cell lines, CellTiter-Glo viability, 72 h; at 44.8 µM (top of the series) unless noted; further: nearly all actives have a fitted effect of over 60% in size
Method in brief: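 After compound transfer in DMSO, plates were kept 72 hr at 37 degree celsius. Luminescent ATP signal from CellTiter-Glo served as viability measure, normalized against DMSO and no-cell controls.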

[7] = test system: C33A; experiment: Primary qHTS to identify gynecologic anti-cancer compounds using libraries of approved drugs and bioactive compounds (AID 1345084); details: Gynecologic cancer cell panel viability, ATPlite luminescence, 48 h; series mostly up to 57.5 µM; further: on the % scale 0 is the no-effect control and ±100 the full control effect; nearly all actives have a fitted effect of over 55% in size
Method in brief: (§2)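 Measured: luminescence after ATPlite addition (15 min, RT). Exposure: 48 h, 37 C, 5% CO2.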

[8] = test system: CAOV3; experiment: as above; details: Gynecologic cancer cell panel viability, ATPlite luminescence, 48 h; series mostly up to 57.5 µM
Method in brief: as §2

[9] = test system: CASKI; experiment: as above; details: Gynecologic cancer cell panel viability, ATPlite luminescence, 48 h; series mostly up to 57.5 µM
Method in brief: as §2

[10] = test system: Es-2; experiment: as above; details: Gynecologic cancer cell panel viability, ATPlite luminescence, 48 h; series mostly up to 57.5 µM
Method in brief: as §2

[11] = test system: HeLa; experiment: as above; details: Gynecologic cancer cell panel viability, ATPlite luminescence, 48 h; series mostly up to 57.5 µM
Method in brief: as §2

[12] = test system: Hek293T; experiment: as above; details: Gynecologic cancer cell panel viability, ATPlite luminescence, 48 h, control line for the selectivity index; series mostly up to 57.5 µM
Method in brief: as §2

[13] = test system: JEG-3; experiment: as above; details: Gynecologic cancer cell panel viability, ATPlite luminescence, 48 h; series mostly up to 57.5 µM
Method in brief: as §2

CCC(CC)CC1(C(=O)Nc2ccccc2SC(=O)C(C)C)CCCCC1
inactive: outcome [1] | max response [2] -10.7% | max response [3] -14% | max response [4] 0.494% | outcome [5] | outcome [6] | Potency [7] | Potency [8] | outcome [9] | Potency [10] | Potency [11] | Potency [12] | Potency [13]

C/C=C(\C)C(=O)OC[C@H]1O[C@@H](O[C@H]2[C@@H](O[C@H]3O[C@H](COC(=O)/C(C)=C/C)[C@@H](O)[C@H](O)[C@H]3O[C@@H]3O[C@H](COC(=O)/C(C)=C/C)[C@@H](O)[C@H](OC(=O)/C(C)=C/C)[C@H]3O)O[C@H](COC(=O)/C(C)=C/C)[C@@H](O)[C@@H]2O)[C@H](O)[C@@H](O)[C@@H]1O
inactive: max response [1] -1.79% | max response [2] -2.95% | max response [3] -1.65% | max response [4] 7.25% | outcome [5] | outcome [6] inactive [at 9.27 µM] | activity change, negative = cytotoxicity [7] -2.71% [at 11.6 µM] | activity change, negative = cytotoxicity [8] -1.73% [at 11.6 µM] | activity change, negative = cytotoxicity [9] 3.51% [at 11.6 µM] | activity change, negative = cytotoxicity [10] 2.21% [at 11.6 µM] | activity change, negative = cytotoxicity [11] -5.02% [at 11.6 µM] | activity change, negative = cytotoxicity [12] -12.9% [at 11.6 µM] | activity change, negative = cytotoxicity [13] -4.46% [at 11.6 µM]

CC1=CCC[C@@H]2[C@](CCc3ccoc3)(C(=O)O)[C@H](C)CC[C@@]12C
inactive: max response [1] -2.77% | max response [2] -3.43% | max response [3] -10.6% | max response [4] 8.82% | outcome [5] | outcome [6] | Potency [7] | Potency [8] | outcome [9] | Potency [10] | Potency [11] | Potency [12] | Potency [13]

CC(C)=C1CC2C(CCC2(C)O)C(C)(O)CC1=O (centres undefined)
inactive: outcome [1] | max response [2] -3.11% | max response [3] -16.7% | outcome [4] | outcome [5] | outcome [6] | Potency [7] | Potency [8] | outcome [9] | Potency [10] | Potency [11] | Potency [12] | Potency [13]

NC(N)=NCCC[C@H](NC(=O)c1sccc1NS(=O)(=O)c1cccc2nsnc12)C(=O)O
inactive: outcome [1] | max response [2] -1.44% | max response [3] -1.15% | outcome [4] | outcome [5] | outcome [6] | Potency [7] | Potency [8] | outcome [9] | Potency [10] | Potency [11] | Potency [12] | Potency [13]

C=C(C(=O)O)[C@@H]1CC[C@@]2(C)CC[C@@H](O)C(=C)C2C1 (some centres undefined)
inactive: max response [1] 4.71% | max response [2] -1.36% | max response [3] -0.0078% | max response [4] -6.38% | outcome [5] | outcome [6] | Potency [7] | Potency [8] | outcome [9] | Potency [10] | Potency [11] | Potency [12] | Potency [13]

H-DPPDPDRFYGMM-NH2
inactive: outcome [1] | max response [2] -1.35% | max response [3] -3.96% | outcome [4] | outcome [5] | outcome [6] inactive [at 17.4 µM] | Potency [7] | Potency [8] | outcome [9] | Potency [10] | Potency [11] | Potency [12] | Potency [13]

C=C1CCC2[C@@](C)(C(=O)O)CCC[C@@]2(C)[C@@H]1CCc1ccoc1 (some centres undefined)
inactive: max response [1] -7.76% | max response [2] -0.447% | max response [3] -0.12% | max response [4] -3.34% | outcome [5] | outcome [6] | Potency [7] | Potency [8] | outcome [9] | Potency [10] | Potency [11] | Potency [12] | Potency [13]

CCCCS(=O)(=O)NC(Cc1ccc(OCCCCC2CCNCC2)cc1)C(=O)O (centres undefined)
inactive: max response [1] -1.48% | max response [2] -14% | max response [3] 4.29% | max response [4] 0.365% | outcome [5] | outcome [6] | Potency [7] | Potency [8] | outcome [9] | Potency [10] | Potency [11] | Potency [12] | Potency [13]

Cc1ncc(Cl)cc1NCc1ccc(C(=O)NC(CC2CCCC2)C(=O)NC2CC2)s1 (centres undefined)
inactive: outcome [1] | max response [2] -15.8% | max response [3] -11.9% | max response [4] -1.73% | outcome [5] | outcome [6] | Potency [7] | Potency [8] | outcome [9] | Potency [10] | Potency [11] | Potency [12] | Potency [13]

C=C1CC[C@@]2(OC1)O[C@H]1CC3C4CC=C5C[C@@H](O[C@@H]6O[C@@H](C)[C@H](O)[C@@H](O)[C@H]6O)C[C@@H](O[C@@H]6O[C@H](C)[C@H](O)[C@H](O)[C@H]6O[C@@H]6O[C@@H](C)[C@H](O)[C@@H](O)[C@H]6O)[C@]5(C)C4CC[C@]3(C)[C@H]1[C@@H]2C (some centres undefined)
inactive: outcome [1] | max response [2] 1.18% | max response [3] -14.8% | max response [4] 5.01% | outcome [5] | outcome [6] inactive [at 9.27 µM] | activity change, negative = cytotoxicity [7] 1.56% [at 11.6 µM] | activity change, negative = cytotoxicity [8] 10.5% [at 11.6 µM] | activity change, negative = cytotoxicity [9] -15.2% [at 11.6 µM] | activity change, negative = cytotoxicity [10] 20.8% [at 11.6 µM] | activity change, negative = cytotoxicity [11] 18.7% [at 11.6 µM] | activity change, negative = cytotoxicity [12] 5.62% [at 11.6 µM] | activity change, negative = cytotoxicity [13] -4.67% [at 11.6 µM]

C=C(C(=O)O)C1CC(O)C2(C)CCCC(C)(O)C2C1 (centres undefined)
inactive: outcome [1] | max response [2] -8.07% | max response [3] -11.8% | max response [4] 0.961% | outcome [5] | outcome [6] | Potency [7] | Potency [8] | outcome [9] | Potency [10] | Potency [11] | Potency [12] | Potency [13]

COC(=O)C1=COC(O[C@@H]2O[C@H](CO)[C@@H](O)[C@H](O)[C@H]2O)C2C(C)C(=O)CC12 (some centres undefined)
inactive: max response [1] -2.22% | max response [2] -2% | max response [3] -11.3% | max response [4] 2.31% | outcome [5] | outcome [6] | Potency [7] | Potency [8] | outcome [9] | Potency [10] | Potency [11] | Potency [12] | Potency [13]
